From PubChem BioAssay
PI5P4K alpha inh: qHTS for Inhibitors of phosphatidylinositol 5-phosphate 4-kinase (PI5P4K) | Phosphatidylinositol 5-phosphate 4-kinase type-2 alpha (Homo sapiens), P48426 | PI5P4Kalpha enzyme, ADP-Glo luminescence, 60 min; stronger effect = lower value | max response, % | hit rate 1.2% among 330,000; active means max response of -50% or lower; inconclusive means between -30% and -50%; inactive means -30% or higher; further: value at the top dose of about 77 µM; on the % scale 0 is the no-effect control and ±100 the full control effect
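Reactions run in 0.038 M HEPES pH 7.4, 0.28 mM EGTA, 0.1% CHAPS and 5% DMSO, with PI5P4Kalpha, substrate, compound and 5 microM ATP final, one hour at room temperature. Readout is ADP-Glo luminescence.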
Pol beta inh: qHTS Assay for Inhibitors of DNA Polymerase Beta. hit rate 1.3% among 340,000. AID 485314, 2010. Pol beta primer extension/strand displacement, fluorescence kinetic. Potency, µM (top dose mostly 114 µM), for inactives: at the highest dose activity change, negative = inhibition, actives largely listed as inhibitors. P06746; further: potency means the concentration at half of the fitted maximal effect; on the % scale 0 is the no-effect control and ±100 the full control effect
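Kinetic readout of DNA synthesis with strand displacement by Pol beta. Compound and 10 nM enzyme sit 15 min at room temperature; 50 nM substrate starts the reaction, read immediately and at 10 min.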
Pol kappa inh: qHTS for Inhibitors of Polymerase Kappa; AID 588579, 2011; Potency, µM (titrated, usually from 107 µM), without a hit: top-dose activity, negative = inhibition, usual class: inhibitors; DNA polymerase kappa (Homo sapiens), Q9UBT6; purified Pol kappa, fluorescent DNA synthesis assay, 10 min; hit rate 0.53% among 400,000; further: potency means the concentration at half of the fitted maximal effect; on the % scale 0 is the no-effect control and ±100 the full control effect
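Readout: fluorescence, taken kinetically at 0 and 10 min. Conditions: 10 nM Pol kappa, 15 min RT compound preincubation, 50 nM substrate final. Controls: enzyme-free buffer wells.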
Pol iota inh: qHTS for Inhibitors of Polymerase Iota; DNA polymerase iota (Homo sapiens), Q9UNA4; Pol iota fluorescent replication assay, 10 min; Potency, µM (titrated, usually from 115 µM), inactives show top-dose activity, negative = inhibition, hits mostly inhibitors; hit rate 1% among 390,000; further: potency means the concentration at half of the fitted maximal effect
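Pol iota at 10 nM preincubated 15 min with compounds at room temperature; reaction started with fluorescent substrate, 50 nM final. Fluorescence read kinetically at 0 and 10 min; buffer-only wells as negative control.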
WRN helicase inh: qHTS for Inhibitors of WRN Helicase; WRN helicase unwinding, fluorescent forked duplex, kinetic; Potency, µM (series often up to 114 µM), without a hit: top-dose activity change, negative = inhibition, usual class: inhibitors; hit rate 0.46% among 360,000; AID 651768, 2012; further: potency means the concentration at half of the fitted maximal effect; on the % scale 0 is the no-effect control and ±100 the full control effect; nearly all actives have a fitted effect of over 55% in size
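Screening of the MLSMR collection measured strand separation of a quenched forked DNA duplex (100 nM) by 20 nM WRN with 2 mM ATP, all final. Compounds were preincubated with enzyme 15 min at room temperature.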
Pol eta inh: qHTS for Inhibitors of Polymerase Eta; DNA polymerase eta (Homo sapiens), Q9Y253; recombinant Pol eta, fluorescent DNA replication assay; Potency, µM (top dose mostly 114 µM), without a hit: at the highest dose activity change, negative = inhibition, hits mostly inhibitors; hit rate 1.2% among 390,000; AID 588591, 2011; further: potency means the concentration at half of the fitted maximal effect; on the % scale 0 is the no-effect control and ±100 the full control effect
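Pol eta (10 nM) was preincubated with compounds for 15 min at room temperature, after which fluorescent replication substrate (50 nM final) was added to start the reaction. Fluorescence was read kinetically at 0 and 10 min.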
* hit, by the source's call; ? = inconclusive; / = no result given; [ ] = another dose, or the depositor's remark. Hits are enriched below; roughly 2.8% of the tested compounds scored in any of these assays. Unless noted, the call rests on the fitted dose curve; in most records, active means well fitted curve in the direction sought with a large enough effect; inconclusive means small, poorly fitted or top-dose-only effect, or another doubt; inactive means no such curve, though single readings can be large; an effect the other way counts as inactive or inconclusive.

SMILES | PI5P4K alpha inh | Pol beta inh | Pol kappa inh | Pol iota inh | WRN helicase inh | Pol eta inh
CCc1ccc(C2=CC(c3cccc(C)c3)n3c(nc4ccccc43)N2)cc1 (centres undefined) | / | 13% | -13%[60.1 µM] | -13% | / | -8%
Cn1nc(-c2ccncc2)nc2c(=O)n(C)c(=O)nc1-2 | / | / | -5% | -97% | / | /
CCCCC12CN3CC(C)(CN(C1)C3c1c[nH]c3ccccc13)C2=O (centres undefined) | / | -1% | -7% | 19% | / | ?
NS(=O)(=O)c1ccc(CNC(=O)/C=C/c2ccco2)cc1 | ? | 22µM* | ? | ? | ? | 18µM*
O=C1S/C(=C\c2ccc(O)c([N+](=O)[O-])c2)C(=O)N1Cc1cccc([N+](=O)[O-])c1 | -78* | 32µM* | ? | ? | -8%[11.6 µM] | ?
Cn1cc(C2=C(c3cn(CCCSC(=N)N)c4ccccc34)C(=O)NC2=O)c2ccccc21 | / | / | 4%[60.1 µM] | 89µM* | / | /
CCN(CC)CCN1C(=O)c2cccc3cc(N)cc(c23)C1=O | 2 | ? | ? | ? | 13%[11.6 µM] | -15%
COc1ccc(C2COc3cc(O)ccc3C2)c(OC)c1O (centres undefined) | -6 | / | 9% | 79µM* | 4% | 0%
CC1=C(C(=O)Nc2ccc(C)cc2C)C(c2ccc[nH]2)n2ncnc2N1 (centres undefined) | / | 11% | -10%[60.1 µM] | ? | / | -4%
COCCNc1cc(-c2ccccc2C)ncn1 | / | / | 32µM* | / | / | /
CCOCCCNC(=O)c1ccc(Cn2c(=S)[nH]c3c([nH]c4ccc(OC)cc43)c2=O)cc1 | 0 | -18% | -8% | -20% | -13% | -8%
CC1=NN(C(=O)c2ccncc2)C(=O)C1N=Nc1ccc2ccccc2c1 (centres undefined) | -10 | / | ? | 89µM* | -1%[11.6 µM] | ?
COc1ccc(Nc2ncc3c(n2)CCN(Cc2ccc(Br)s2)C3)c(OC)c1 | / | -18% | -8%[60.1 µM] | 6% | / | -1%
CCOc1ccccc1CNC(=O)Cn1c(-c2ccccc2)cc(C(C)=O)c1C | / | -9% | 2% | 29% | / | -8%
Cn1cccc1-c1cc(C(=O)N/N=C/C=C/c2ccccc2)[nH]n1 | -24 | 10µM* | ? | ? | -6% | -5%
CN1C(=O)C(=C2CCCCCC2)SC1=S | 1 | -11% | 4% | -7% | 6% | -7%
CC1=[N+](C)c2c(ccc3cccnc23)C1(C)C | -19 | 25µM* | -11% | 53% | 56µM* | -12%
Cc1ccc(S(=O)(=O)Nc2cc(=O)[nH]c(SCC(=O)Nc3ccccc3C(F)(F)F)n2)cc1 | -4 | 22% | -8% | 84% | 6% | -14%
Cc1ccc(-n2c(SCc3cc(=O)n4ccsc4n3)nnc2-c2cccnc2)c(C)c1 | / | 18µM* | -9% | ? | -9%[57.1 µM] | 4%
CCOc1ccc(-c2nnc(SCC(=O)NCCC(C)C)nc2-c2ccc(OCC)c(OC)c2)cc1OC | / | 6% | -6%[60.1 µM] | 10% | / | -13%
CN(C)/C=C/c1c([N+](=O)[O-])c2ccc(O)cc2n1-c1ccccc1 | -59* | -4% | 4% | 31% | -32% | -7%
O=S(=O)(c1ccc(Oc2ccc3c(c2)OCO3)c(S(=O)(=O)N2CCOCC2)c1)N1CCOCC1 | / | / | -13% | -11% | / | /
CCCCCCCCCC[n+]1ccc(/C=C/c2ccc(N(C)C)cc2)c2ccccc21 | / | / | 40µM* | 50µM* | / | /
O=C(COC(=O)C1CCCCC1C(=O)N1CCc2ccccc21)NCc1ccco1 (centres undefined) | ? | 32µM* | ? | ? | -30% | 25µM*
Cc1ccc(-c2cc(C(=O)Nc3ccc(SC(F)F)cc3)no2)cc1F | / | 38% | ? | -21% | / | -5%
O=C(c1ccccc1Cl)N1CCCCC1CCN1CCOCC1 (centres undefined) | / | 32% | 7% | 11% | / | -16%
